PubChem BioAssay AID652118 (Broad Institute, 2013)
Results with a measured potency or affinity are listed apart. Activity calls are given as the source filed them.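 Rule for the calls: active = compounds lowering cell ATP signal whose fitted half-effect concentration is at most twice the top tested dose; inconclusive = flat curves with 30 to 70% signal loss, or poor fits; inactive = the rest.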

Experiment: HepG2 cell cytotoxicity, dose response, cytotoxicity control, ATP luminescence, dry powder (AID 652118)
Settings: HepG2 viability, CellTiter-Glo ATP luminescence, 48 h; series mostly up to 26 µM; activity change, negative = cytotoxicity: at the top concentration

SMILES	activity change, negative = cytotoxicity	outcome
O=C(N1CCCC1)C1(CCOc2ccccc2)CCN(Cc2ccc(O)c(Cl)c2)CC1	-17.1% (inactive)	–
CCOC(=O)C1CCN(C(=O)OC(C)(C)C)CC1	-0.439% (inactive)	–
CCOC(=O)C1(CCOc2ccccc2)CCN(Cc2ccc(OC)cc2)CC1	-19.6% (inactive)	–
CCOC(=O)C1(Cc2ccccc2)CCN(Cc2ccc(O)c(Cl)c2)CC1	-15.9% (inactive)	–
CCOC(=O)C1(CCOc2ccccc2)CCN(Cc2ccc3[nH]c(=O)oc3c2)CC1	1.95% (inactive)	–
CCOC(=O)C1(CCOc2ccccc2)CCN(Cc2cccc(Cl)c2)CC1	-12.2% (inactive)	–
C=CCOc1ccc(CN2CCC(CCOc3ccccc3)(C(=O)NCC)CC2)cc1Cl	-1.24% (inactive)	–
CCOC(=O)C1(CCOc2ccccc2)CCN(Cc2ccc(O)cc2)CC1	3.84% (inactive)	–
C=CCOc1ccc(CN2CCC(CCOc3ccccc3)(C(=O)N(C)CC)CC2)cc1Cl	-7.02% (inactive)	–
CC(C)(C)OC(=O)C1(CCOc2ccccc2)CCN(Cc2ccc(O)c(Cl)c2)CC1	-0.39% (inactive)	–
CCOC(=O)C1(Cc2cccc(OC)c2)CCN(Cc2ccc(O)c(Cl)c2)CC1	-6.29% (inactive)	–
CCOC(=O)C1(CCOc2ccccc2)CCN(Cc2ccc(OC)c(Cl)c2)CC1	2.07% (inactive)	–
C=CCOc1ccc(CN2CCC(CCOc3ccccc3)(C(=O)N3CCCC3)CC2)cc1Cl	-16.6% (inactive)	–
CCOC(=O)C1(CCOc2ccccc2)CCN(Cc2ccc(O)c(Cl)c2)CC1	–	inactive
CCOC(=O)C1(CCOC)CCCN(Cc2ccc(Cl)cc2)C1 (stereo not drawn)	-0.17% (inactive)	–
CCN(C)C(=O)C1(CCOc2ccccc2)CCN(Cc2ccc(O)c(Cl)c2)CC1	-13.9% (inactive)	–
CCOC(=O)c1c(CN2CCN(CCO)CC2)n(-c2ccccc2)c2cc(Br)c(O)cc12	-23.9% (inactive)	–
O=C(Nc1ccccc1)C1(CCOc2ccccc2)CCN(Cc2ccc(O)c(Cl)c2)CC1	2.3% (inactive)	–
CCOC(=O)C1(CCOC)CCN(Cc2ccc(O)c(Cl)c2)CC1	-7.37% (inactive)	–
CCOC(=O)C1(CCOc2ccccc2)CCN(C(=O)c2ccc(O)c(Cl)c2)CC1	-11.1% (inactive)	–
C/C1=C\[C@@H](O)C(C)(C)CCCC2(C)OC2C[C@@H]1OC(=O)c1ccc(O)cc1 (stereo partly drawn)	-14.3% (inactive)	–
CCNC(=O)C1(CCOc2ccccc2)CCN(Cc2ccc(O)c(Cl)c2)CC1	0.984% (inactive)	–
CC(C)OC(=O)C1(CCOc2ccccc2)CCN(Cc2ccc(O)c(Cl)c2)CC1	-7.24% (inactive)	–
C/C1=C\C[C@H](OC(=O)c2ccc(O)cc2)/C(C)=C/[C@@H](O)C(C)(C)CCC1	-0.876% (inactive)	–
C=CCOc1ccc(CN2CCC(CCOc3ccccc3)(C(=O)O)CC2)cc1Cl	-13.2% (inactive)	–
O=C(NC1CCCC1)C1(CCOc2ccccc2)CCN(Cc2ccc(O)c(Cl)c2)CC1	-1.5% (inactive)	–
C=CCOc1ccc(CN2CCC(CCOc3ccccc3)(C(=O)OCC)CC2)cc1Cl	-11.7% (inactive)	–
C=CCOc1ccc(CN2CCC(CCOc3ccccc3)(C(=O)NC3CCCC3)CC2)cc1Cl	0.235% (inactive)	–
